Inconclusive results are not listed. A call without a number means that no potency is given here. Activity calls are given as the source filed them. The call rests on the fitted dose curve; in most records, active means well fitted inhibition curve with a large enough effect; inconclusive means small, poorly fitted or top-dose-only effect; inactive means no such curve, though single readings can be large or run the other way.
Potency means the concentration at half of the fitted maximal effect.

The subject of this assay is Zika virus NS2B-NS3 protease (unlinked). The experiment in a line: Optimization of GU AMC qHTS for Zika virus inhibitors: Unlinked NS2B-NS3 protease assay (AID 1347151). Further: nearly all actives have a fitted effect of over 80% in size. Particulars: recombinant ZIKV NS2B-NS3 protease, fluorogenic AMC substrate; series mostly up to 52.5 µM. From the text: Avindra Nath, Ph.D., National Institute of Neurological Disorders and Stroke (NINDS), Bethesda, MD
Radhakrishnan Padmanabhan, Ph.D., Georgetown University (GU), Washington D.C.
Zika Virus causes congenital defects, including microcephaly and is associated with Guillain-Barre syndrome, eningoencephalitis and myelitis in infected adult. […] Using a target-based approach, we hope to establish a screening paradigm to uncover novel, cell-active NS2B-NS3 protease (Zika Virus) specific inhibitors from NCATS' collection of small molecules using qHTS.
Early Translation Branch (ETB)
National Center for Advancing Translational Sciences (NCATS), Rockville, MD
National Institute of Health (NIH), Bethesda, Maryland
Padmanabhan lab provided the NS2B hydrophilic domain and NS3 protease domain in a noncovalent complex used for the unlinked assay. Control compound aprotinin is obtained from Thermo Scientific (#78432; Waltham, Massachusetts). NS2B-NS3 AMC substrate (Bz-Nle-Lys-Arg-Arg-AMC; Nle-KRR-AMC) purchased from Bachem (#I-1995; Torrance, CA). Ac-VKTGKR-AMC purchased from Genscript or Bachem, Ac-FAAGKR-AMC purchased from Genscript, Ac-GLVKRR-AMC purchased from Genscript, Ac-LKKR-AMC purchased from Genscript.
GU AMC unlinked NS2B-NS3 protease qHTS protocol:
Briefly, 3 microL of Zika virus unlinked NS2B-NS3 protease (25 nM for linked final concentration), in assay buffer (10 mM Tris-HCl pH 8.0 with 0.01% Tween 20) was dispensed into a 1,536-well solid-bottom black plate (Greiner Bio One, Monroe, NC). Twenty-three nL of compounds (final concentration range 7.28 nM to 114 microM) or control Aprotinin (final concentration range 3.47 nM to 114 microM) were transferred via Wako Pin-tool (Wako Automation, Richmond, VA). […] Plates were then read immediately on a ViewLux High-throughput CCD imager (PerkinElmer, Waltham, MA) equipped with standard UV fluorescence optics (340(30) nm excitation, 450(20) nm emission) then incubated (room temperature, protected from light) for 15 minutes (~20% conversion). The change in fluorescence intensity over the 15-minute reaction period was normalized against no-inhibitor and no-enzyme controls and the resulting percent inhibition data were fitted to a 4-parameter Hill equation. Aprotinin was used as the intraplate control.
For the molecule `Cc1ccccc1CNc1ncnc2c1ncn2C1OC(CO)C(O)C1O` (stereo not given), the Potency result is “inactive”.

As for `Cc1cc(NC(=O)Nc2ccc3c(ccn3C)c2)sn1`, the Potency result was “inactive”.

On to `CCOC(=O)N1CCN(/[N+]([O-])=N/Oc2ccc([N+](=O)[O-])cc2[N+](=O)[O-])CC1`, for which the Potency entry is “inactive”.

`CN(C)C(N)=NCCC[C@H](N)C(=O)O`: the Potency entry is “inactive”.

Turning to `O=C1NC(=O)c2c1c(-c1ccccc1)cc1[nH]c3ccc(O)cc3c21`, the Potency result was “inactive”.

For `COc1ccc(/C=C/c2nc(NCCCN(C)C)c3ccccc3n2)cc1`, the Potency is 26.7 µM (active).

Turning to `O=C(Nc1ccncc1)c1cc([N+](=O)[O-])ccc1Cl`, the Potency result was “inactive”.

As for `Fc1ccc(C(OCCCc2cnc[nH]2)c2ccc(F)cc2)cc1`, the Potency entry was “inactive”.

On to `O=C(Nc1ccccc1)c1cc([N+](=O)[O-])ccc1Cl`, for which the Potency entry was “inactive”.

Consider `Nc1nc(OCC2CCCCC2)c2[nH]cnc2n1`, for which the Potency entry was “inactive”.

With `COC(=O)c1c(C)[nH]c(C)c1C(=O)c1ccccc1Cc1ccccc1`, the Potency entry was “inactive”.

Consider `Nc1nc(Cl)nc2c1ncn2[C@@H]1O[C@H](CO)[C@@H](O)[C@H]1O`, for which the Potency result was “inactive”.

Consider `Cn1c(=O)c(-c2c(Cl)cccc2Cl)cc2cnc(Nc3ccc(N4CCOCC4)cc3)nc21`, for which the Potency result was “inactive”.

As for `OCC1O[C@H]([S-])[C@H](O)[C@@H](O)[C@@H]1O.[Au+]` (stereo not given in full), the Potency entry is “inactive”.

Regarding `COc1ccccc1CNCCCCCCNCCCCCCCCNCCCCCCNCc1ccccc1OC`, the Potency entry is “inactive”.

Consider `O=C(c1ccc(OCCCc2cnc[nH]2)cc1)C1CC1`, for which the Potency entry is “inactive”.

In the case of `CCNc1nc2c(ncn2[C@H]2C[C@H](O)[C@@H](CO)O2)c(=O)[nH]1`, the Potency result is “inactive”.

As for `COCCOc1cc2ncnc(Cl)c2cc1OCCOC`, the Potency entry is “inactive”.

In the case of `CC(C)c1cccc(C(C)C)c1N1C(=O)c2ccc(O)cc2C1=O`, the Potency entry was “inactive”.

Regarding `O=C(O)CNC(=O)C(CS)Cc1ccccc1` (stereo not given), the Potency result is “inactive”.

For `O=C1NC(O)=NC1(c1ccccc1)c1ccccc1`, the Potency result was “inactive”.

`O=C(c1cc(O)c(O)c([N+](=O)[O-])c1)c1ccccc1F`: the Potency is 2.99 µM (active).

On to `CC(C)(NS(=O)(=O)c1ccc(Oc2ccc(F)cc2)cc1)C(=O)NO`, for which the Potency entry was “inactive”.

Turning to `CCN(CC)CCCCNc1ncc2cc(-c3c(Cl)cccc3Cl)c(NC(=O)NC(C)(C)C)nc2n1`, the Potency is 2.99 µM (active).

Consider `CCCCCCCCc1ccc(-c2ccc(C(=O)O)cc2)cc1`, for which the Potency is 11.9 µM (active).

Turning to `Oc1ccccc1O`, the Potency result was “inactive”.

`O=S(=O)(c1cccc2c(I)cccc12)N1CCCNCC1`: the Potency result was “inactive”.

For the molecule `COc1cccc(C(=O)NCCN2CCN(c3ccc(Cl)cc3)CC2)c1`, the Potency entry was “inactive”.

As for `CCCCC#Cc1nc(NC)c2ncn([C@@H]3O[C@H](CO)[C@@H](O)[C@H]3O)c2n1`, the Potency result was “inactive”.

In the case of `NCCCCC(=O)O`, the Potency entry is “inactive”.

`CC(C)NC[C@H](O)COc1cccc2[nH]ccc12`: the Potency entry was “inactive”.

For `CNC(=O)[C@H]1O[C@@H](n2cnc3c(NCc4ccc(N)cc4)ncnc32)[C@H](O)[C@@H]1O`, the Potency result was “inactive”.

For `Nc1ncnc2c1ncn2[C@@H]1O[C@H](COP(=O)(O)OP(=O)(O)OP(=O)(O)OP(=O)(O)OC[C@@H]2O[C@H](n3cnc4c(N)ncnc43)[C@@H](O)[C@H]2O)[C@@H](O)[C@H]1O`, the Potency entry was “inactive”.

On to `CC[C@H]1OC(=O)[C@H](C)C(O[C@H]2C[C@@](C)(OC)[C@@H](O)[C@H](C)O2)[C@H](C)[C@@H](OC2O[C@H](C)C[C@H](N(C)C)[C@H]2O)[C@](C)(O)C[C@@H](C)CN(C)[C@H](C)[C@@H](O)[C@]1(C)O` (stereo not given in full), for which the Potency entry was “inactive”.

Take `O=C1NC(=O)/C(=C/c2ccc(-c3ccc(F)cc3O)o2)S1`: the Potency was 21.2 µM (active).

As for `CN1CCc2cccc3c2C1Cc1ccc(O)c(O)c1-3` (stereo not given), the Potency is 26.7 µM (active).

Consider `CCN(CC)c1ncnc2c1ncn2[C@@H]1O[C@H](COP(=O)(O)OP(=O)(O)C(Br)(Br)P(=O)(O)O)[C@@H](O)[C@H]1O`, for which the Potency result is “inactive”.

On to `S=c1[nH]c(-c2ccccc2)cn1-c1ccccc1`, for which the Potency was 26.7 µM (active).

As for `NC[C@H]1O[C@@H](n2cnc3c(N)ncnc32)[C@H](O)[C@@H]1O`, the Potency result is “inactive”.

Turning to `c1ccc(-c2ccccn2)nc1`, the Potency result was “inactive”.

Values taken from PubChem BioAssay (NCATS).
